# Compound activity: PubChem, National Center for Advancing Translational Sciences (NCATS)
# Lamin A splicing – qHTS Assay for Modulators of Lamin A Splicing; HeLa LMNA splicing GFP/RFP minigene ratio, 48 h; Potency, µM (titrated, usually from 46.1 µM), without a hit: top-dose ratio change, negative = inhibition, most hits filed as inhibitors; 0.01% of 200,000 active; active means well fitted inhibition curve with a large enough effect in the signal ratio, with a control signal flat, not every such curve was filed as active; inconclusive means small, poorly fitted or top-dose-only effect, or effect the other way, or a change in a side signal; the % refers to the signal ratio
#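 Read-out is the ratio of GFP to DsRed2 object intensity, acquired by 488 nm laser-scanning cytometry on HeLa lamin A-EGFP minigene reporter cells. Compound incubation 48 hrs at 37 °C in Opti-MEM with 2% FBS; DMSO 0.5% final.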
# IMPase Li cell – qHTS Assay for Identifying the Cell-Membrane Permeable IMPase Inhibitors: Potentiation with Lithium. CHO-M1 cells, IP1 TR-FRET (IP-One), carbachol + lithium. Potency, µM (top dose mostly 59.4 µM), without a hit: at the highest dose activity, negative = IMPase inhibition, hits mostly inhibitors. 0.35% of 210,000 active. AID 1457, 2008; active means well fitted curve in the direction sought with a large enough effect; inconclusive means small, poorly fitted or top-dose-only effect, or another doubt; inactive means no such curve, though single readings can be large; an effect the other way counts as inactive or inconclusive;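 further: IP1 builds up when IMPase is blocked and the TR-FRET signal falls; plate controls were basal vehicle for no effect and high inhibitor control for full effect; nearly all actives have a fitted effect of over 50% in size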
#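 Concentration–response in CHO-M1 cells, lithium-potentiated; 30 min at 37C. IP1 detected by competitive TR-FRET after 10 min lysis at RT. Hill-fitted AC50.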
# ALDH1A1 inh – qHTS Assay for Inhibitors of Aldehyde Dehydrogenase 1 (ALDH1A1); Potency, µM (top dose mostly 75.3 µM), without a hit: top-dose activity, negative = inhibition, actives largely listed as inhibitors; Aldehyde dehydrogenase 1A1 (Homo sapiens), P00352; Purified ALDH1A1, NADH fluorescence, propionaldehyde substrate; 7.3% of 220,000 active;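 further: plate controls were no enzyme wells and a reference inhibitor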
# Target sequence (P00352 whole entry, looked up): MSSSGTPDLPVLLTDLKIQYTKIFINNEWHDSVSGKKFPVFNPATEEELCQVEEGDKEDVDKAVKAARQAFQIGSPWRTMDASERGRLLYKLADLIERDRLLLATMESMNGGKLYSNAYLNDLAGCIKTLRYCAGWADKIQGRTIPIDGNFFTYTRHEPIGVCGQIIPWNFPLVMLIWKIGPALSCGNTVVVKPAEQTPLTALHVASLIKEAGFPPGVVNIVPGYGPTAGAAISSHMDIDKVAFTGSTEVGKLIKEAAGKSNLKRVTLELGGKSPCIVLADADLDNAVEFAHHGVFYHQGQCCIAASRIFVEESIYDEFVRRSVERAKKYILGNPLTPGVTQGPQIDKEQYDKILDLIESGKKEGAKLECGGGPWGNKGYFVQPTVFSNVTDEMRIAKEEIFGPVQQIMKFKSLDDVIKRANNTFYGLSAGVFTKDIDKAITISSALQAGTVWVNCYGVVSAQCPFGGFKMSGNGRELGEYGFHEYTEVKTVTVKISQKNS
# KinaseGlo FLuc – Counterscreen for Luciferase (Kinase-Glo TM) Inhibition | Kinase-Glo luciferase, ATP luminescence, 8 min | Potency, µM (top dose mostly 38.3 µM), for the others: at the highest dose activity change, negative = inhibition, hits mostly inhibitors | 0.28% of 200,000 active; active means well fitted curve in the direction sought with a large enough effect; inconclusive means small, poorly fitted or top-dose-only effect, or another doubt; inactive means no such curve, though single readings can be large; an effect the other way counts as inactive or inconclusive; further: nearly all actives have a fitted effect of over 60% in size
#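 Inhibition of Kinase-Glo luciferase light generation was assessed at 10 uM ATP in pH 7.2 imidazole buffer, with luminescence measured after eight minutes at ambient temperature.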
# HPGD inh – qHTS Assay for Inhibitors of HPGD (15-Hydroxyprostaglandin Dehydrogenase). purified HPGD, NADH fluorescence kinetic, PGE2 substrate. Potency, µM, for inactives: at the top dose activity change, negative = inhibition, hits mostly inhibitors. 4.3% of 150,000 active. 15-hydroxyprostaglandin dehydrogenase [NAD(+)] (Homo sapiens), P15428
# Target sequence (P15428 whole entry, looked up): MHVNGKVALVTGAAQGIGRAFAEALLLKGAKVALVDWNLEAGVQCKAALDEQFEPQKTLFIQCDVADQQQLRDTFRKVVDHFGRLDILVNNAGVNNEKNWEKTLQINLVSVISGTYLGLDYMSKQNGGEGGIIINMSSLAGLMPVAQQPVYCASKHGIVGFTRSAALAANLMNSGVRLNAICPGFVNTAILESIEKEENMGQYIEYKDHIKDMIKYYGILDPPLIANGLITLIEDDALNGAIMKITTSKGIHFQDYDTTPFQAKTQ
#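 20 nM HPGD preincubated 15 min at room temperature with compound in 50 mM Tris-HCl pH 8, 0.01% Tween 20. Started with 1 mM NAD+ and 30 uM prostaglandin E2; NADH fluorescence (360/450 nm) read 5 times over 30-s intervals, last minus first.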
# An asterisk follows results filed as active; u = inconclusive; x = not tested or not shown; [ ] = another dose, or the depositor's remark. Rows were chosen to be rich in hits. Some 9% of all compounds tested hit in one or more screens of this group. Unless noted, the call rests on the fitted dose curve; in most records, active means well fitted inhibition curve with a large enough effect (not every such curve was filed as active); inconclusive means small, poorly fitted or top-dose-only effect, or another doubt; inactive means no such curve, though single readings can be large or run the other way. Unless noted, on the % scale 0 is the no-effect control and ±100 the full control effect; potency means the concentration at half of the fitted maximal effect.
SMILES,Lamin A splicing,IMPase Li cell,ALDH1A1 inh,KinaseGlo FLuc,HPGD inh
CC1=CC(C)(C)NC(=S)N1c1cccc2ccccc12,-2.8%,-3.4%,22.4µM*,-2.7%,0.9%
Cc1ccccc1CNC(=O)c1ccccc1,-11.1%,21.4%[38.3 µM],u,-0.2%,15.8µM*
O=C(O)CC(NC(=O)Cc1ccccc1)c1cc([N+](=O)[O-])ccc1Cl (stereo not drawn),u,-7.9%,-3.7%,1.8%,x
Cc1cccc(NC(=O)Cn2c(=O)n(CCC(=O)NC3CCCC3)c(=O)c3ccccc32)c1,3.2%,19.8%[38.3 µM],6.4%,-3.1%,-14.4%
COc1cc(NCCCC(C)N)c2ncccc2c1 (stereo not drawn),3.2%,27.6%[38.3 µM],22.4µM*,-5.6%,-16.5%
Oc1c(Br)cc(Br)cc1CN(Cc1cc(Br)cc(Br)c1O)C1CCCCC1,x,4.0%,8.1%[13.5 µM],-6.4%[7.66 µM],-14.5%
COc1ccc(OC)c(NC(=O)CSc2nc(=O)n(CCN(C)C)c3c2CCC3)c1,10.2%[46 µM],x,x,x,x
CN1C(=O)/C(=C2\SC(=S)N(C(CCC(=O)O)C(=O)O)C2=O)c2ccccc21 (stereo not drawn),-0.1%,24.3%,1.12µM*,-21.2%,28.2µM*
CC(=O)Nc1ccc(NC(=O)C2CCN(c3c(NC(C)=O)c(C)nn3-c3ccccc3)CC2)cc1,-9.9%[46 µM],x,x,x,x
Cc1ccc(C(=O)CSc2ccccn2)cc1,9.3%,0.3%[38.3 µM],u,-2.0%,u
Cc1cc(SCC(=O)N/N=C/c2ccc(O)cc2O)c(C)cc1Br,u,35.1%[38.3 µM],-7.0%,-2.7%,20µM*
COC(=O)c1ccc(Cl)cc1NC(=O)N1CC(C)Oc2ccccc21 (stereo not drawn),2.9%[46 µM],x,x,x,x
COc1ccc(N2CCN(C(=O)CCNC(=O)Cn3ccc4ccccc4c3=O)CC2)cc1,x,-0.8%,2.6%,-0.2%,x
COc1cccc(C2=NOC(C(=O)Nc3cccnc3Cl)C2)c1 (stereo not drawn),u,0.9%,-1.9%,9.5%,x
Cc1ccc(S(=O)(=O)Nc2nc3ccc(S(C)(=O)=O)cc3s2)cc1,-4.9%,10.6%[38.3 µM],u,4.0%,25.1µM*
Cc1cc2c(cc(C(=O)NCCCN3CCOCC3)n2Cc2ccc(Cl)cc2)o1,-16.9%,30.8%[38.3 µM],u,-1.9%,12.6µM*
COc1ccc(NC(=O)Cn2nc(-c3ccncc3)ccc2=O)cc1Cl,-19.1%[46 µM],x,x,x,x
O=C(CN1CCC(n2nnc3cc(C(F)(F)F)ccc32)CC1)NCc1cccs1,u,8.6%,3.1%,-0.1%,0.6%
COc1cccc(-n2c(SCC(=O)OC(C)C)nnc2-c2cccnc2)c1,13.4%,-4.7%[38.3 µM],-6.4%,0.2%,22.4µM*
O=C(CN(c1ccc(F)cc1)S(=O)(=O)c1ccccc1)NCc1ccco1,24.2%,-5.3%[38.3 µM],1.9%,-2.6%,5.8%
CC(=O)c1sc(N/N=C2\CC3CC2C(C)C3(C)C)nc1C (stereo not drawn),30.6%[46 µM],18.4%,15.8µM*,2.8%,x
COCC1CCCN(Cc2cn(-c3ccccc3F)nc2-c2cc(C)sc2C)C1 (stereo not drawn),u,18.4%,-2.5%,-1.3%,x
O=C(CCl)c1ccc2[nH]c(=O)oc2c1,-3.7%[46 µM],x,0.282µM*,x,x
COc1ccc(-n2c(CNC(=O)c3ccc(S(=O)(=O)N4CCCC4)cc3)n[nH]c2=S)cc1,5.0%,-6.4%[38.3 µM],10µM*,-4.7%,-7.4%
COc1ccc(-c2nc3cnc(Oc4cccc(Cl)c4)nc3n(CCC#N)c2=O)cc1,u,5.01µM*,u,x,x
SMILES,Lamin A splicing,IMPase Li cell,ALDH1A1 inh,KinaseGlo FLuc,HPGD inh
Cc1nc2cnc(Oc3cccc(Cl)c3)nc2n(CCc2ccccc2)c1=O,x,-13.0%,6.31µM*,-1.9%,-11.7%
COCCn1c(SCC(=O)Nc2ccc(Cl)c(S(=O)(=O)N(C)C)c2)nc2ccccc21,u,33.0%[38.3 µM],31.6µM*,-2.7%,-17.3%
O=C1CSC(=NC2CCCCC2)N1,-12.2%,8.2%[38.3 µM],7.94µM*,-0.4%,-7.9%
CSc1cccc(NC(=O)c2nnn(Cc3ccccc3)c2N)c1,-0.5%,14.6%[38.3 µM],-8.6%,-0.3%,-9.1%
O=C(Nc1ccc(N2CCOCC2)cc1)c1cn2ccccc2n1,6.8%[0.0737 µM],0.8%[38.3 µM],2.5%,4.47µM*,-12.5%
Cc1ccc(S(=O)(=O)N/N=C/c2c(C)nn(-c3ccccc3)c2C)cc1,1.3%,52.9%[38.3 µM],u,20.6%,-16.7%
O=C(O)CNC(=O)/C=C/c1ccc(Cl)cc1Cl,x,-12.7%,-4.8%,-2.3%,x
Cn1c(C(=O)N2CCCC2)cc2c(=O)n(C)c3ccccc3c21,-4.7%,-0.4%[38.3 µM],-1.6%,18.1%,22.4µM*
N#Cc1ccc(CN2CCC3(CC2)CCN(C(=O)c2cc(C(F)(F)F)cc(C(F)(F)F)c2)CC3)cc1,x,6.9%,1.2%,-0.4%,-4.6%
C[n+]1ccccc1/C=N/O,-3.1%,6.1%,-4.9%,-6.5%,-12.6%
N#Cc1c(-c2ccccc2)nc(SCC(=O)NC2CCCCC2)[nH]c1=O,0.1%[46 µM],10µM*,-15.7%,2.7%,x
CC(C)(C)c1ccc(S(=O)(=O)O/N=C2/CCCCC2c2ccc([N+](=O)[O-])cc2[N+](=O)[O-])cc1 (stereo not drawn),6.6%,46.1%[38.3 µM],5.62µM*,4.0%,-18.0%
CCCCCCCCS(=O)c1sc2nc(C)cc(C)c2c1N (stereo not drawn),-25.3%,40.5%[38.3 µM],u,-0.3%,u
COc1cc(CNn2cn[nH]c2=S)cc(Cl)c1OCc1ccc(F)cc1,u,15.8%,u,1.4%,u
O=C(OCC(=O)N1CCc2ccccc21)c1ccc[n+]([O-])c1,-6.3%,8.8%[38.3 µM],-10.4%,20.2%,-9.7%
COc1cc(/C=C(\C#N)C(=O)NC2CCCCC2C)ccc1OS(=O)(=O)c1ccc(C)cc1 (stereo not drawn),u,16.4%,8.91µM*,0.7%,u
CC(C)N(C(=O)CSc1nnc(Cn2nnc3ccccc32)n1C)C(C)C,-5.0%,24.5%[38.3 µM],4.4%,-6.9%,1.1%
COc1ccc(/C=C2\SC(=S)N(N3C(=O)CCC3=O)C2=O)cc1O,u,10.5%,u,0.1%,x
Cc1cccc(N2CCN(C(=O)Cn3sc4nc(C)cc(C)c4c3=O)CC2C)c1 (stereo not drawn),5.3%,19.9%[38.3 µM],3.55µM*,-7.6%,3.16µM*
N#C/C(=N\Nc1ccc(S(=O)(=O)N2CCCCC2)cc1)C(N)=S,u,-1.5%,12.6µM*,-0.3%,-28.4%
CN1C(=O)c2ccc(NC(=O)CCS(=O)(=O)c3ccccc3)cc2C1=O,9.8%[9.22 µM],0.5%,u,1.5%,x
O=C(CCC(=O)Nc1ccccc1Cl)NNC(=O)c1ccccc1[N+](=O)[O-],-15.0%[46 µM],-3.5%,-4.7%,3.4%,x
